Laboratory results as given in the supplement of paper PMC9334596.
Where “and” joins values, the source holds several entries; their conditions need not be identical. Equal values may be shown once. The full ranking holds about 5,300 compounds; the median of “PER2::LUC luminescence relative to vehicle control” is about 0.96, and the highest 2% start at about 1.3. Only a selection was taken, and the highest values are over-represented in it overall.

System: mPer2Luc MEF
Assay: PER2::LUC luminescence relative to vehicle control (fold of vehicle); higher = higher PER2::LUC reporter signal
Details: 10 µM
Outline: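 Compounds from commercial libraries were added at 10 μM to 384-well plates seeded 48 h earlier with ~3000 mPer2Luc mouse embryonic fibroblasts per well. The cells were kept in DMEM with 10% FBS at 37 °C and 5% CO2. Luminescence was read with ONE-Glo 24 h and 30 h after treatment, then an alamarBlue viability assay was run. Values are PER2::LUC luminescence relative to vehicle control, as fold change.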

Row | SMILES | PER2::LUC luminescence (time after treatment 24 h) | PER2::LUC luminescence (time after treatment 30 h)
1 | COc1ccc(-c2cc(=O)c3c(O)cc(OC)cc3o2)cc1 | 1.29 | 1.46
2 | COc1cc(-c2oc3cc(O)ccc3c(=O)c2O)ccc1O | 1.13 | 1.2
3 | NC(=NC12CC3CC(CC(C3)C1)C2)Nc1ccc(I)cc1 | 1.06 | 0.918
4 | O=C1c2ccccc2C(=O)C1c1ccccc1 | 1.05 and 0.913 | 1 and 0.991
5 | Nc1ccc(CCNc2ncnc3c2ncn3C2OC(CO)C(O)C2O)cc1 (configuration not stated) | 0.951 | 0.857
6 | COc1ccccc1C(=O)Nc1cccc(NC(=O)c2cccc(C)c2)c1 | 0.917 | 0.985
7 | COc1ccc2c(=O)c(OC)c(-c3ccccc3)oc2c1 | 0.767 | 0.809
8 | Cc1ccc(NC(=O)Nc2cc(-c3ccccc3-c3nn[nH]n3)ccc2N(CC(C)C)CC(C)C)cc1 | 0.966 | 0.93
9 | O=c1cccc2ccc(O)c(O)c2c1O | 0.987 | 0.83
10 | CC(COc1ccc(/C=C/c2ccccc2)cc1)[N+](C)(C)C (configuration not stated) | 0.936 | 1.02
11 | O=C1c2ccccc2C(=O)C1c1ccc(Br)cc1 | 0.477 | 0.974
12 | C=CCSSSCC=C | 1.32 | 1.05
13 | CC1=C(/C=C/C(C)=C/C=C/C(C)=C\CO)C(C)(C)CCC1 | 1.08 | 1.03
14 | N/C(=N\C(=O)c1nc(Cl)c(N)nc1N)NCc1ccccc1 | 1.08 | 0.986
15 | C[C@@H]1O[C@@H](O[C@H]2[C@H](Oc3cc(O)c4c(=O)cc(-c5ccc(O)cc5)oc4c3)O[C@H](CO)[C@@H](O)[C@@H]2O)[C@H](O)[C@H](O)[C@H]1O | 0.841 | 0.85
16 | CC(C)(C)[Si](C)(C)Oc1ccc2oc(=O)c3c(c2c1)CCCN3 | 1.14 | 1.15
17 | COc1cc(/C=C/C(=O)O)cc(OC)c1OC | 0.994 | 0.955
18 | CCCC(=O)NCCc1c(I)[nH]c2ccc(OC)cc12 | 0.668 | 0.814
19 | Clc1ccc(Cn2c(CN3CCCC3)nc3ccccc32)cc1 | 1.06 and 0.848 | 0.924 and 0.834
20 | CCN(CC)CCOc1ccc(C(=C(Cl)c2ccccc2)c2ccccc2)cc1 | 0.934 and 0.704 | 1.73 and 0.773
21 | COc1ccc(/C=C/C(=O)Nc2ccccc2C(=O)O)cc1OC | 0.844 and 0.327 | –
22 | CN1C(=O)C[C@H](C(=O)O)[C@H]1c1cccnc1 | 1.08 | 1.07
23 | CCCCOC(=O)c1ccc(N)cc1 | 1.06 and 1.09 | 1.28 and 1.2
24 | C[C@H]1CCN(C(=O)CC#N)C[C@H]1N(C)c1ncnc2[nH]ccc12 | 1 | 1.02
25 | CC12CCc3occc3C1CCC13CC(=O)C(CCC12)C3 (configuration not stated) | 0.996 | 0.94
26 | O=C(Nc1ccccc1)C12C=C1C(=NO)c1ccccc1O2 (configuration not stated) | 1.08 | 0.974
27 | CO/N=C(\C(=O)N[C@@H]1C(=O)N2C(C(=O)[O-])=C(C[n+]3ccc(N)n3CCO)CS[C@H]12)c1csc(N)n1 | 1.12 | 1.1

Row | SMILES | PER2::LUC luminescence (time after treatment 24 h) | PER2::LUC luminescence (time after treatment 30 h)
28 | CN1C(=O)N[C@H](Cc2c[nH]c3c(Cl)cccc23)C1=O | 0.87 | 0.819
29 | Oc1ccccc1NCc1ccccn1 | 0.921 | 1.05
30 | O=C(O)c1ccccc1 | 0.918 | 0.766
31 | CC(=O)NN(Cc1ccc(N)cc1)c1ncnc2c1ncn2[C@@H]1O[C@H](CO)[C@@H](O)[C@H]1O | 1.03 | 0.913
32 | COc1cc2c3cc1Oc1c(OC)c(OC)cc4c1[C@@H](Cc1ccc(OC(=O)c5ccc([N+](=O)[O-])cc5)c(c1)Oc1ccc(cc1)C[C@@H]3N(C)CC2)N(C)CC4 | 0.754 | 0.76
33 | Oc1nc2cc(Cl)c(Cl)cc2nc1O | 0.684 | 0.69
34 | CC1(C)S[C@@H]2[C@H](NC(=O)COc3ccccc3)C(=O)N2[C@H]1C(=O)O | 1.09 | 1.56
35 | COc1ccc(CC(=O)c2ccc(O)cc2O)cc1 | 1.63 | 1.51
36 | COc1cc(/C=C/C(=O)c2ccc(O)cc2O)ccc1O | 1.02 | 1.04
37 | c1ccc2c(Cc3c[nH]c4ccccc34)c[nH]c2c1 | 0.956 and 0.816 | 1.02 and 0.84
38 | CSc1ccccc1NC(C)=O | 0.972 | 0.93
39 | Cc1cc(Br)c(O)c2ncccc12 | 1.19 | 0.958
40 | N=C(N)NC(=O)c1nc(Cl)c(N)nc1N | 1.32 | 1.12
41 | O=C(O)/C=C/C=C/c1ccc2c(c1)OCO2 | 1.07 | 1.03
42 | COc1cc(O)c2c(=O)cc(-c3ccc(O)cc3)oc2c1 | 1.21 | 1.32
43 | COc1nccnc1NS(=O)(=O)c1ccc(N)cc1 | 1 | 1.97
44 | COc1ccc(-c2ccc3cc(C(=O)O)ccc3c2)cc1C12CC3CC(CC(C3)C1)C2 | 1.49 | 1.86
45 | Cn1nnnc1SCC1=C(C(=O)O)N2C(=O)[C@@H](NC(=O)C(OC=O)c3ccccc3)[C@H]2SC1 (some centres not stated) | 0.605 | 0.705
46 | CCOC(=O)COc1ccc2c(=O)cc(-c3ccccc3)oc2c1 | 1.06 | 1.08
47 | O=C1Nc2nc(-c3c(O)cccc3OCC3CC3)cc([C@@H]3CCCNC3)c2CO1 | 0.574 | 0.66
48 | NC1CCN(O)C1=O (single isomer, unassigned; (+)) | 0.99 | 0.883
49 | COc1ccc(-c2coc3cc(O)ccc3c2=O)c(OC)c1 | 1.02 | 1.05
50 | O=C(O)c1cc(-c2ccccc2)nc2ccccc12 | 0.91 | 1.12
51 | CC[C@H]1OC(=O)C[C@@H](O)[C@H](C)[C@@H](O[C@@H]2O[C@H](C)[C@@H](O)[C@H](N(C)C)[C@H]2O)[C@@H](CCN2CCCCC2)C[C@@H](C)C(=O)/C=C/C(C)=C/[C@@H]1CN1CCCCC1 | 0.885 | 0.882
52 | Ic1cccc(/C=N/Nc2nc(N3CCOCC3)nc(N(c3ccccc3)c3ccccc3)n2)c1 | 1.3 | 1.15
53 | CC(C)c1noc(C2CCN(c3ncnc(Nc4ccc(S(C)(=O)=O)cc4F)c3[N+](=O)[O-])CC2)n1 | 0.972 | 0.789
54 | COc1cc(/C=C/c2ccc(O)cc2)cc(OC)c1 | 1.03 | 0.93
